Measurements: the supplement of paper PMC12636033
± gives the standard deviation of the averaged measurements. Over roughly 33,000 sequences, “E-score (rank enrichment, -0.5 to 0.5)” has its median near -0.0068; the highest 2% begin near 0.24. The list comes from a sample in which the highest values are over-represented; it also holds similar and randomly drawn sequences.

Each sequence was assayed on muMax20 (Max(13-93) K31hArg/K57hArg, M65Nle) (assay: PBM 8-mer E-score (E-score (rank enrichment, -0.5 to 0.5)); higher = stronger preferential binding).
Procedure: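 Protein binding microarray (universal PBM chip covering all 10-mers in fixed probe flanks) with chemically synthesized human Max(13-93) bHLH-LZ analogs (not full-length Max) bearing noncanonical residues (hArg, Tha, Aib, Nle at 65) and aromatic Cys staples. Read-out per 8-mer (and its reverse complement): E-score (rank-based enrichment, -0.5 to 0.5) and Z-score of median probe intensity.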

Q: CCGTGTAA was tested. Which “PBM 8-mer E-score” value did it give?
A: The value was -0.147 ± 0.048.

Q: Which “PBM 8-mer E-score” value does the source give for AATGTGAA here?
A: The value was 0.211 ± 0.056.

Q: With CCAAGTGA as the sequence, how does the “PBM 8-mer E-score” value read?
A: The value was -0.0263 ± 0.0041.

Q: With ACACGAAC as the sequence, how does the “PBM 8-mer E-score” value read?
A: The value was 0.122 ± 0.011.

Q: ATACCAAC was tested. Which “PBM 8-mer E-score” value did it give?
A: Its value is 0.271 ± 0.01.

Q: For AAAAACGT, which “PBM 8-mer E-score” value is on record?
A: Its value is 0.249 ± 0.0044.

Q: For ATGGTCGG, which “PBM 8-mer E-score” value is on record?
A: Its value is 0.12 ± 0.014.

Q: How did the “PBM 8-mer E-score” value turn out when ATATTTTA was run?
A: The value was 0.203 ± 0.0096.

Q: How did the “PBM 8-mer E-score” value turn out when ATTAGTAC was run?
A: The value was 0.0781 ± 0.08.

Q: With CACACGTG as the sequence, how does the “PBM 8-mer E-score” value read?
A: The value was 0.426 ± 0.074.

Q: For GGTTTATA, which “PBM 8-mer E-score” value is on record?
A: The value was 0.051 ± 0.032.

Q: Which “PBM 8-mer E-score” value does the source give for AATATATG here?
A: The value was 0.208 ± 0.089.

Q: How did the “PBM 8-mer E-score” value turn out when CCAAGTGG was run?
A: Its value is -0.15414 ± 2.1e-05.

Q: For ACCTATAA, which “PBM 8-mer E-score” value is on record?
A: The value was 0.0216 ± 0.083.

Q: Which “PBM 8-mer E-score” value does the source give for AGTAATAA here?
A: Its value is 0.271 ± 0.0094.

Q: With GTACTACA as the sequence, how does the “PBM 8-mer E-score” value read?
A: The value was 0.262 ± 0.072.

Q: With AGACCTGG as the sequence, how does the “PBM 8-mer E-score” value read?
A: The value was -0.177 ± 0.069.

Q: CTATAAGA was tested. Which “PBM 8-mer E-score” value did it give?
A: The value was 0.0354 ± 0.00038.

Q: AGAATACC was tested. Which “PBM 8-mer E-score” value did it give?
A: The value was 0.142 ± 0.0044.

Q: For AAATATTA, which “PBM 8-mer E-score” value is on record?
A: The value was 0.27 ± 0.028.

Q: Which “PBM 8-mer E-score” value does the source give for AAAAACTA here?
A: Its value is 0.095 ± 0.061.

Q: With ATATATAA as the sequence, how does the “PBM 8-mer E-score” value read?
A: Its value is 0.288 ± 0.052.

Q: For CATGGACG, which “PBM 8-mer E-score” value is on record?
A: Its value is 0.0146 ± 0.1.

Q: With CTATAAAA as the sequence, how does the “PBM 8-mer E-score” value read?
A: Its value is 0.0172 ± 0.079.

Q: With GAGGTAGA as the sequence, how does the “PBM 8-mer E-score” value read?
A: Its value is 0.0124 ± 0.047.

Q: With CCACGCGC as the sequence, how does the “PBM 8-mer E-score” value read?
A: The value was 0.03925 ± 0.00016.

Q: How did the “PBM 8-mer E-score” value turn out when CAAAGATG was run?
A: The value was 0.0977 ± 0.0035.

Q: AAACGGCC was tested. Which “PBM 8-mer E-score” value did it give?
A: The value was 0.294 ± 0.093.

Q: GTCCTAAA was tested. Which “PBM 8-mer E-score” value did it give?
A: Its value is 0.0453 ± 0.11.

Q: GCAAATCA was tested. Which “PBM 8-mer E-score” value did it give?
A: The value was -0.0323 ± 0.096.

Q: ACATATGC was tested. Which “PBM 8-mer E-score” value did it give?
A: Its value is 0.105 ± 0.011.

Q: AATTATAA was tested. Which “PBM 8-mer E-score” value did it give?
A: Its value is 0.189 ± 0.036.

Q: How did the “PBM 8-mer E-score” value turn out when TTATAAAA was run?
A: The value was 0.235 ± 0.043.

Q: With CCAGAAAC as the sequence, how does the “PBM 8-mer E-score” value read?
A: The value was -0.112 ± 0.092.

Q: Which “PBM 8-mer E-score” value does the source give for CGCTCGAA here?
A: The value was -0.156 ± 0.0039.

Q: How did the “PBM 8-mer E-score” value turn out when GGTGGTAA was run?
A: The value was 0.0953 ± 0.084.

Q: With CATGCAAG as the sequence, how does the “PBM 8-mer E-score” value read?
A: The value was 0.118 ± 0.015.

Q: For CACAATAA, which “PBM 8-mer E-score” value is on record?
A: The value was 0.151 ± 0.0047.

Q: TATAGTAA was tested. Which “PBM 8-mer E-score” value did it give?
A: The value was 0.28 ± 0.024.

Q: With CAATGATG as the sequence, how does the “PBM 8-mer E-score” value read?
A: The value was -0.00417 ± 0.0019.

Q: With CTATTATA as the sequence, how does the “PBM 8-mer E-score” value read?
A: The value was 0.0941 ± 0.095.

Q: Which “PBM 8-mer E-score” value does the source give for CTATAAGC here?
A: Its value is -0.00153 ± 0.018.

Q: How did the “PBM 8-mer E-score” value turn out when ATGGTAAA was run?
A: Its value is 0.13 ± 0.053.

Q: How did the “PBM 8-mer E-score” value turn out when TTATATAA was run?
A: The value was 0.274 ± 0.062.

Q: How did the “PBM 8-mer E-score” value turn out when AATATTAT was run?
A: Its value is 0.25 ± 0.026.

Q: Which “PBM 8-mer E-score” value does the source give for ATATAATG here?
A: Its value is 0.2202 ± 0.001.

Q: With CGCAGTTC as the sequence, how does the “PBM 8-mer E-score” value read?
A: Its value is -0.116 ± 0.012.

Q: With GCATGTAC as the sequence, how does the “PBM 8-mer E-score” value read?
A: The value was 0.15 ± 0.081.

Q: How did the “PBM 8-mer E-score” value turn out when GCATAATA was run?
A: The value was 0.239 ± 0.0054.

Q: AAAGGCCC was tested. Which “PBM 8-mer E-score” value did it give?
A: The value was 0.105 ± 0.034.

Q: How did the “PBM 8-mer E-score” value turn out when GTAACACA was run?
A: Its value is 0.26 ± 0.11.

Q: For ATAGTAGG, which “PBM 8-mer E-score” value is on record?
A: Its value is 0.0443 ± 0.12.

Q: AAATGTAA was tested. Which “PBM 8-mer E-score” value did it give?
A: Its value is 0.157 ± 0.049.

Q: Which “PBM 8-mer E-score” value does the source give for ATTACAGA here?
A: Its value is 0.0555 ± 0.062.

Q: Which “PBM 8-mer E-score” value does the source give for AAAACCCC here?
A: Its value is 0.126 ± 0.077.

Q: For CCACGTTC, which “PBM 8-mer E-score” value is on record?
A: Its value is 0.114 ± 0.033.

Q: With CGAACCTC as the sequence, how does the “PBM 8-mer E-score” value read?
A: The value was 0.00719 ± 0.0044.

Q: Which “PBM 8-mer E-score” value does the source give for CCACGCGG here?
A: Its value is 0.416 ± 0.005.

Q: Which “PBM 8-mer E-score” value does the source give for ATGTATTA here?
A: Its value is 0.22 ± 0.012.

Q: AAATCGTA was tested. Which “PBM 8-mer E-score” value did it give?
A: The value was 0.248 ± 0.024.

Q: How did the “PBM 8-mer E-score” value turn out when GTGTATAA was run?
A: Its value is 0.1625 ± 0.0011.

Q: Which “PBM 8-mer E-score” value does the source give for CGCTGATA here?
A: The value was -0.0375 ± 0.12.

Q: How did the “PBM 8-mer E-score” value turn out when CGAAGCTA was run?
A: Its value is -0.176 ± 0.022.

Q: For ATGCCCGG, which “PBM 8-mer E-score” value is on record?
A: The value was -0.241 ± 0.076.

Q: How did the “PBM 8-mer E-score” value turn out when GTCCGATA was run?
A: The value was -0.0402 ± 0.11.

Q: GTATTACA was tested. Which “PBM 8-mer E-score” value did it give?
A: The value was 0.3133 ± 0.0018.

Q: For ACATATAC, which “PBM 8-mer E-score” value is on record?
A: The value was 0.159 ± 0.052.

Q: For CATACTTC, which “PBM 8-mer E-score” value is on record?
A: The value was 0.181 ± 0.048.

Q: Which “PBM 8-mer E-score” value does the source give for TCCCCGCA here?
A: Its value is -0.0761 ± 0.035.

Q: For CGTCTAGC, which “PBM 8-mer E-score” value is on record?
A: The value was -0.0301 ± 0.083.

Q: GTGCATCA was tested. Which “PBM 8-mer E-score” value did it give?
A: The value was 0.145 ± 0.039.

Q: AACAAAAA was tested. Which “PBM 8-mer E-score” value did it give?
A: The value was 0.14 ± 0.044.

Q: How did the “PBM 8-mer E-score” value turn out when ATAAATAT was run?
A: Its value is 0.319 ± 0.01.

Q: With CACATGTC as the sequence, how does the “PBM 8-mer E-score” value read?
A: The value was 0.12 ± 0.087.

Q: How did the “PBM 8-mer E-score” value turn out when TATTACAA was run?
A: The value was 0.236 ± 0.041.

Q: How did the “PBM 8-mer E-score” value turn out when GAAACACA was run?
A: The value was 0.0586 ± 0.066.

Q: For ATAATGAC, which “PBM 8-mer E-score” value is on record?
A: Its value is 0.122 ± 0.01.

Q: For AAAAGATT, which “PBM 8-mer E-score” value is on record?
A: The value was 0.0851 ± 0.1.

Q: For CAATATTA, which “PBM 8-mer E-score” value is on record?
A: The value was 0.221 ± 0.056.

Q: How did the “PBM 8-mer E-score” value turn out when AGACATAC was run?
A: The value was 0.0812 ± 0.086.

Q: With ATATTAAA as the sequence, how does the “PBM 8-mer E-score” value read?
A: The value was 0.326 ± 0.0046.

Q: How did the “PBM 8-mer E-score” value turn out when ACCGCTTA was run?
A: Its value is -0.0621 ± 0.13.

Q: How did the “PBM 8-mer E-score” value turn out when ACGCGCGT was run?
A: Its value is 0.19 ± 0.13.

Q: How did the “PBM 8-mer E-score” value turn out when ACCAGAAC was run?
A: Its value is 0.0216 ± 0.026.

Q: How did the “PBM 8-mer E-score” value turn out when CATAGCAC was run?
A: The value was 0.258 ± 0.0042.

Q: With GCGTGCAC as the sequence, how does the “PBM 8-mer E-score” value read?
A: Its value is 0.208 ± 0.024.

Q: How did the “PBM 8-mer E-score” value turn out when ATACTATA was run?
A: Its value is 0.156 ± 0.08.
